We go through 38 compounds from PubChem BioAssay (NCI).

The panel holds about 83,000 compounds, 20% with a hit somewhere; the sample as a whole holds those more often.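 Percent growth is the endpoint: 0 to 100 indicates growth inhibition (40 means 60% inhibition), 0 means no net growth, and negative values indicate cell death.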 Values without a mark were called inactive. The source made the active and inactive calls. The calls were made as follows: active = growth percent below 10; inactive = the rest.

The subject of the assay is MDA-MB-468 breast. The assay is described as follows: NCI-60 one-dose screen, 48 h (100 = growth as untreated, 0 = no growth, -100 = all killed). The note with it: 10 µM unless noted.

Consider `CC(=O)C(C(C)=O)C(c1ccccc1)C(C(C)=O)C(C)=O`, for which the growth is 98.6%.

With `C=C1C(=O)O[C@H]2[C@H]1CC/C(COC(=O)CCSSCCC(=O)OC/C1=C/CC[C@@]3(C)O[C@H]3[C@H]3OC(=O)C(=C)[C@@H]3CC1)=C\CC[C@@]1(C)O[C@@H]21`, the growth was -54% (active).

With `O=C(NCc1cn(Cc2cccc(Oc3ccccc3)c2)nn1)c1cccnc1NCc1ccc(Cl)cc1`, the growth was 17.3%.

On to `C=C[C@@H]1C[C@H](O)Cc2cc(F)ccc2N1`, for which the growth was 88.7%.

Consider `CC1(C)S[C@@H]2[C@H](NC(=O)[C@H](C(=O)O)c3cccs3)C(=O)N2[C@H]1C(=O)O`, for which the growth is 102%.

Turning to `N#C/C(=C\c1ccc(C#N)cc1)C(=O)c1ccccc1`, the growth was 95.7%.

Regarding `O=C1CCCc2nc3sc4c(=O)n(-c5ccccc5Cl)nnc4c3cc21`, the growth is 85.9%.

With `CON=C1C[C@]2(C[C@@H]3C[C@@H](C/C=C(\C)C[C@@H](C)/C=C/C=C4\CO[C@@H]5[C@H](O)C(C)=C[C@@H](C(=O)O3)[C@]45O)O2)O[C@H](/C(C)=C/C(C)C)[C@H]1C`, the growth was 49%.

With `Cc1cccc2c(=O)c3c(sc12)c(NCCN)nc1ccccc13`, the growth is -57.3% (active).

On to `CN1CCC(=C(c2ccccc2)c2ccccc2)C(c2ccccc2)C1` (stereo not drawn), for which the growth was 87.6%.

In the case of `O=C(/C=C/c1cccnc1)/C=C/c1cccnc1`, the growth was -64.1% (active).

Take `COc1ccc(-n2c(C(O)c3ccccc3)n[nH]c2=S)cc1` (stereo not drawn): the growth was 98.6%.

Regarding `O=C(Nc1ccccc1)c1cc2ccccc2s1`, the growth is 89.1%.

Consider `COC(=O)[C@H]1Cc2c([nH]c3ccccc23)[C@@H](c2cccs2)N1`, for which the growth was 101%.

In the case of `CCOC(=O)c1cnc2c(C)cccc2c1Nc1ccc(C(C)=O)cc1`, the growth is -71.2% (active).

As to `CCCCOC(OCCCC)c1ccccc1`, the growth is 104%.

As for `CC(=O)c1c(O)c(C)c(O)c2c1OC1=CC(=O)/C(=C(/C)N)C(=O)C12C` (stereo not drawn), the growth was 74.6%.

On to `NNC(=O)/C(=C\c1ccc([N+](=O)[O-])cc1)CC(=O)c1ccc(Cl)c(Cl)c1`, for which the growth is 89.2%.

With `CS(=O)(=O)Nc1ccc(C(=O)NC(C(=O)NO)c2ccc(-c3cccc(F)c3)cc2)cc1` (stereo not drawn), the growth is 95%.

Take `N#CC1=C(c2ccccc2)Nc2c(c(-c3ccc(Cl)cc3)nn2-c2ccccc2)C12C(=O)Nc1ccc(Cl)cc12` (stereo not drawn): the growth was 70%.

As to `CNC(=O)NCC1OC(n2cnc3c(NC(=O)Nc4ccccc4)ncnc32)C2OC(C)(C)OC12` (stereo not drawn), the growth was 101%.

On to `CCCCCCCCCCCCCCCCCC(=O)OCCCCCCCCCCCCC`, for which the growth is 117%.

For the compound `c1ccc(Cn2cc3c(c2)-c2oncc2CC3)cc1`, the growth is 47.2%.

Regarding `CN(C)CCCn1c(=O)c2ccccc2c2cnc3[nH]ccc3c21`, the growth was -9.4% (active).

Regarding `CCOC(=O)CSc1nc(-c2cc(OC)ccc2OC)cc(-c2ccc(OC)cc2)c1C#N`, the growth was 92.7%.

Regarding `Nc1ncnc2c1c(-c1ccc(Oc3ccccc3)cc1)nn2C[C@H]1SSC[C@@H]1O`, the growth is -26.7% (active).

For the compound `CC(C)(C)[Si](C)(C)OC1[C@@H](CNC(=O)NC(=O)CCl)O[C@@H](n2cnc3c(N)ncnc32)[C@H]1O[Si](C)(C)C(C)(C)C` (stereo partly drawn), the growth is -2.45% (active).

For `C=CCn1c(SCC(=O)Nc2cccc(C(=O)/C=C/c3ccc(Br)cc3)c2)nc2ccccc2c1=O`, the growth is 99.6%.

As to `O=C(NCCOCCOCCNc1cccc2c1C(=O)N(C1CCCNC1=O)C2=O)c1cc2c(o1)C(=O)c1ccccc1C2=O` (stereo not drawn), the growth is -36.6% (active).

With `COc1cc(C(=O)/C=C/c2c[nH]c3ccccc23)cc(OC)c1OC`, the growth is -5.45% (active).

Turning to `COc1ccc2c(c1)c(-c1nc(-c3c[nH]c4ccncc34)cs1)cn2C`, the growth is -60.8% (active).

Turning to `CCOC(=O)c1c(SC)nn(-c2cc(=O)[nH]c3ccc(Br)cc23)c1N`, the growth is 115%.

Turning to `c1cncc(-c2csc(-c3c[nH]c4ccccc34)n2)c1`, the growth was 99.1%.

As to `COc1cc(/C=C\C(=O)O)ccc1OCc1ccccc1`, the growth was 92.5%.

In the case of `CC(C)c1[nH]ncc1-c1nc2ccc3[nH]ncc3c2c2c1CCCC2`, the growth is 69.3%.

With `CCOC(=O)c1ccoc1`, the growth was 95.7%.

Take `COc1ccc(S(=O)(=O)n2cc(C=O)c3ccccc32)c(OC)c1`: the growth is 84.7%.

As to `C#Cc1cccc(Nc2ncnc3ccc(-c4cncc(NS(C)(=O)=O)c4)cc23)c1`, the growth was -40.3% (active).
